From PubChem BioAssay (EPA / NIEHS) come the findings set out here.

Experiment [1] is described as follows: ATG_CRE_CIS: Attagene CIS-FACTORIAL HepG2 Assay for human cAMP Responsive Element (CRE) binding protein 3 (AID 2282926). To be noted: HepG2 CRE cis-reporter, Attagene multiplexed mRNA; actives raise or lower the signal. The procedure, abridged: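 Human liver HepG2, transient MRTU transfection, 24 h compound exposure. Total RNA → oligo(dT) RT → PCR → 6-FAM primer extension → HpaI cut → CE. Activity called both directions vs DMSO.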

Experiment [2] addresses CCAAT/enhancer-binding protein beta (Homo sapiens) (UniProt P17676). The experiment in a line: ATG_C_EBP_CIS: Attagene CIS-FACTORIAL HepG2 Assay for human CCAAT/Enhancer Binding Protein (C/EBP) beta (AID 2282927). To be noted: HepG2 Attagene cis-factorial transcription factor reporter; actives raise or lower the signal. Put shortly: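 Transiently transfected HepG2 (MRTU library, endogenous TF-driven promoters); 24 h dosing; total RNA → oligo(dT) RT → PCR → 6-FAM primer extension → HpaI digest → CE; fit bidirectionally vs DMSO.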

Experiment [3] can be described thus: ATG_CMV_CIS: Attagene CIS-FACTORIAL HepG2 Assay for human CMV (Internal Marker) (AID 2282928).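 Further: endpoint acts as a background internal control marker rather than a target.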 The settings on record: HepG2 CMV promoter reporter, transcription factor profiling; actives raise or lower the signal. The procedure, abridged:
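CMV internal-marker background readout in transiently transfected HepG2 cells bearing cis-regulated reporter units. Reporter mRNA is measured 24 h after dosing by RT-PCR and capillary electrophoresis, with bidirectional fitting against DMSO.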

Experiment [4] in a line: ATG_DR4_LXR_CIS: Attagene CIS-FACTORIAL HepG2 Assay for human Liver X Receptor (LXR), DR4 submotif (AID 2282929). To be noted: HepG2 Attagene DR4 cis-reporter, mRNA transcription; actives raise or lower the signal. The procedure, abridged:
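HepG2 cells transiently transfected with cis-promoter-driven multiplexed reporter units (DR4 element) were dosed for 24 h. Reporter mRNA was quantified by RT-PCR, fluorescent primer extension, HpaI digestion and capillary electrophoresis; bidirectional fitting versus DMSO baseline.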

Experiment [5] can be described thus: ATG_AP_1_CIS: Attagene CIS-FACTORIAL HepG2 Assay for human Activator Protein 1 (AP-1) (AID 2282931). To be noted: HepG2 Attagene cis-factorial AP-1 reporter mRNA; actives raise or lower the signal. The procedure, abridged: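 HepG2 cells transiently transfected with cis-element-driven multiplex reporter units; 24 h compound exposure. Reporter mRNA quantified by RT-PCR, FAM-labelled fragments resolved by capillary electrophoresis; bidirectional fit versus DMSO baseline.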

Experiment [6] in a line: ATG_AP_2_CIS: Attagene CIS-FACTORIAL HepG2 Assay for human Activator Protein 2 (AP-2) (AID 2282932). The settings on record: HepG2 AP-2 cis-reporter, Attagene transcription factor profiling; actives raise or lower the signal. The procedure, abridged:
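Multiplexed mRNA reporter assay in HepG2: cis-regulated units report endogenous factor activity after 24 h treatment. Fluorescence from capillary electrophoresis of RT-PCR products gives the signal, with DMSO as baseline.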

The nature of experiment [7]: ATG_BRE_CIS: Attagene CIS-FACTORIAL HepG2 Assay for human Bone Morphogenetic Protein (BMP) Response Element (BRE) (AID 2282933). To be noted: HepG2 BMP response element reporter, Attagene transcription factor profiling; actives raise or lower the signal. The procedure, abridged:
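After a 24 h chemical treatment, transiently transfected HepG2 cells were lysed for RNA; reporter transcripts were quantified by fluorescent RT-PCR and capillary electrophoresis, normalised to DMSO.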

For experiment [8], the target named is Transcription factor E2F1 (Homo sapiens) (UniProt Q01094). In words: ATG_E2F_CIS: Attagene CIS-FACTORIAL HepG2 Assay for human E2F Transcription Factor 1 (AID 2282935). The settings on record: HepG2 Attagene cis-reporter, E2F reporter RNA transcripts; actives raise or lower the signal. The procedure, abridged:
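Measures reporter transcript levels via RT-PCR with capillary electrophoresis detection in HepG2 cells harboring cis-regulated reporter units; 24 h post-dose; bidirectional curve fitting with DMSO as baseline.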

Experiment [9] in a line: ATG_E_Box_CIS: Attagene CIS-FACTORIAL HepG2 Assay for human Enhancer Box (E-box) (AID 2282936). The settings on record: HepG2 E-box cis-reporter transcription, actives raise or lower the signal. Put shortly:
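First, HepG2 cells receive multiple cis-regulated reporter constructs by transient transfection. Next, chemicals are applied for 24 h. Finally, reporter mRNA is quantified via RT-PCR and capillary electrophoresis, with DMSO as baseline.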

Experiment [10] in a line: ATG_M_61_CIS: Attagene CIS-FACTORIAL HepG2 Assay for M61 Transcription Factor (Internal Marker) (AID 2282937). To be noted: HepG2 Attagene CIS-FACTORIAL M61 internal marker reporter; actives raise or lower the signal. Put shortly:
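HepG2 cells transiently transfected with cis-element-driven multiple reporter transcription units, dosed for 24 h. Reporter mRNA measured by RT-PCR, 6-FAM primer-extension labelling, HpaI digestion and capillary electrophoresis; bidirectional fit versus DMSO baseline.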

A short description of experiment [11]: ATG_EGR_CIS: Attagene CIS-FACTORIAL HepG2 Assay for human Early Growth Response 1 (EGR1) (AID 2282938). To be noted: HepG2 Attagene CIS-FACTORIAL EGR reporter mRNA; actives raise or lower the signal. Put shortly:
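HepG2 cells transiently transfected with cis-promoter-driven multiplexed reporter transcription units; reporter mRNA measured 24 h after compound dosing by RT-PCR, 6-FAM primer extension, HpaI digestion and capillary electrophoresis. Bidirectional fit versus DMSO baseline.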

A short description of experiment [12]: ATG_Ets_CIS: Attagene CIS-FACTORIAL HepG2 Assay for human Erythroblast Transformation Specific (ETS) (AID 2282941). To be noted: HepG2 ETS cis-reporter transcription, actives raise or lower the signal. Put shortly:
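HepG2 cells transfected with multiple cis-regulated reporter units measuring endogenous ETS-driven transcription, 24 h after dosing. Reporter mRNA quantified by RT-PCR with capillary electrophoresis; bidirectional fit relative to DMSO.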

Experiment [13] is described as follows: ATG_FoxO_CIS: Attagene CIS-FACTORIAL HepG2 Assay for human Forkhead box O (FoxO) (AID 2282943). To be noted: HepG2 Attagene cis-reporter, FoxO element, mRNA; actives raise or lower the signal. The procedure, abridged:
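Read-out: fluorescence of 6-FAM-labelled reporter cDNA fragments resolved by capillary electrophoresis. Transiently transfected HepG2 cells were dosed for 24 h; activity fitted in both directions relative to DMSO controls.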

The nature of experiment [14]: ATG_GATA_CIS: Attagene CIS-FACTORIAL HepG2 Assay for human GATA Binding Protein (AID 2282944). To be noted: HepG2 GATA cis-element reporter, Attagene multiplex mRNA; actives raise or lower the signal. Put shortly:
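Measures endogenous transcription factor-driven reporter mRNA in HepG2 cells transiently carrying cis-regulated constructs. 24 h dosing; RNA via oligo(dT) reverse transcription, PCR, HpaI digestion, capillary electrophoresis; fitted relative to DMSO.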

Experiment [15] is described as follows: ATG_GLI_CIS: Attagene CIS-FACTORIAL HepG2 Assay for human Zinc Finger Protein GLI1 (AID 2282945). To be noted: HepG2, Attagene cis-factorial reporter mRNA, GLI element; actives raise or lower the signal. Put shortly:
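Transiently transfected HepG2 cells report endogenous transcription factor activity via cis-element-driven reporter units. After 24 h compound exposure, reporter mRNA was measured by RT-PCR with capillary electrophoresis; bidirectional fitting against DMSO baseline.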

Experiment [16] in a line: ATG_ISRE_CIS: Attagene CIS-FACTORIAL HepG2 Assay for human Interferon Regulatory Factor 1 (IRF1) binding to an Interferon-Stimulated Response Element (ISRE) (AID 2282948). The settings on record: HepG2 ISRE cis-reporter (Attagene), mRNA transcription readout; actives raise or lower the signal. Put shortly:
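Transiently transfected HepG2 cells carrying cis-element reporter units, dosed 24 hours. Reporter mRNA quantified by RT-PCR, fluorescent primer extension, HpaI digestion and capillary electrophoresis. Bidirectional fitting relative to DMSO.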

The nature of experiment [17]: ATG_M_32_CIS: Attagene CIS-FACTORIAL HepG2 Assay for M32 Transcription Factor (Internal Marker) (AID 2282949).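 Further: background control marker of the multiplexed CIS panel rather than a real target.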 The settings on record: HepG2 Attagene cis-factorial M32 reporter, mRNA; actives raise or lower the signal. The procedure, abridged: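 Following 24 h chemical exposure of HepG2 cells transiently expressing cis-promoter reporter constructs, reporter transcript levels were determined by RT-PCR with fluorescent labelling and capillary electrophoresis, then fitted bidirectionally against DMSO.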

Experiment [18] in a line: ATG_M_06_CIS: Attagene CIS-FACTORIAL HepG2 Assay for M06 Transcription Factor (Internal Marker) (AID 2282950). To be noted: HepG2 Attagene CIS-FACTORIAL M06 internal marker reporter; actives raise or lower the signal. Put shortly:
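One of many multiplexed endpoints: HepG2 reporter mRNA after 24 h dosing, detected by RT-PCR and capillary electrophoresis fluorescence; gain or loss of signal analysed against DMSO.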

For experiment [19], the target named is Paired box protein Pax-6 (Homo sapiens) (UniProt P26367). In words: ATG_Pax6_CIS: Attagene CIS-FACTORIAL HepG2 Assay for human Paired Box 6 (PAX6) (AID 2282956). To be noted: HepG2 CIS-FACTORIAL PAX6 reporter transcription, RNA readout; actives raise or lower the signal. Put shortly: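 HepG2 cells transiently transfected with cis-promoter-driven multiplexed reporter units sensing endogenous transcription factor activity; 24 h chemical exposure. Reporter mRNA quantified by RT-PCR, 6-FAM labelling, HpaI digestion and capillary electrophoresis; bidirectional fit versus DMSO baseline.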
Chain of Paired box protein Pax-6 (Homo sapiens) (P26367 whole entry, looked up): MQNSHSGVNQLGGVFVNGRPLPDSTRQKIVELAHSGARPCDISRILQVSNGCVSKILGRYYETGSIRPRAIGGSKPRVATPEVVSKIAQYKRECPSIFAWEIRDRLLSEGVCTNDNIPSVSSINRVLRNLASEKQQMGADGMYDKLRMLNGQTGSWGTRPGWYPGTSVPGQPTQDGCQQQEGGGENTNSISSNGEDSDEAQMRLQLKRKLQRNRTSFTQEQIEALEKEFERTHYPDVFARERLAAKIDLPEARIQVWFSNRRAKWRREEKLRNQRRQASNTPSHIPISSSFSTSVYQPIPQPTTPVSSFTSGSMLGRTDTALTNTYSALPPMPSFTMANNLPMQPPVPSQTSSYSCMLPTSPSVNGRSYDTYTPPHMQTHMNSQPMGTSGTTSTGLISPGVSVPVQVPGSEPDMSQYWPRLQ

Experiment [20] can be described thus: ATG_PXRE_CIS: Attagene CIS-FACTORIAL HepG2 Assay for human Pregnane X Receptor Element (PXRE) (AID 2282957). To be noted: HepG2 Attagene CIS-FACTORIAL PXRE reporter, mRNA; actives raise or lower the signal. The procedure, abridged: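 Transfect HepG2 with MRTUs (cis promoter elements); dose chemical, incubate 24 h; isolate RNA, RT with oligo(dT), PCR, 6-FAM label, HpaI cut, CE. Gain/loss fit vs DMSO.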

Calls of active or inactive are those of the source. How the source made its calls: active means hit-call score of the fitted dose curve at least 0.9, where 1 is the maximum; inactive means score below 0.9.

Chain of Transcription factor E2F1 (Homo sapiens) (Q01094 whole entry, looked up): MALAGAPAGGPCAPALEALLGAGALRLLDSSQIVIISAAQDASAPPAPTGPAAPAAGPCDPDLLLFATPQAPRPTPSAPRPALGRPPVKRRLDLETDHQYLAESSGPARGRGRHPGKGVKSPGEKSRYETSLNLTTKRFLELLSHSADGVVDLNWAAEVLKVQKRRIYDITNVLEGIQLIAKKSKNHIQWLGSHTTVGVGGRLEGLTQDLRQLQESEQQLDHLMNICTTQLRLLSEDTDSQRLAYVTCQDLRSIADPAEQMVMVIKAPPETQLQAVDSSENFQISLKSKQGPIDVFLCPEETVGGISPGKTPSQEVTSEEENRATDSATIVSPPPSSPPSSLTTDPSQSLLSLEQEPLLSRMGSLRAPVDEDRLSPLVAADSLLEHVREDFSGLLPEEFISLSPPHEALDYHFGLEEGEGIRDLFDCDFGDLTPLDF
Chain of CCAAT/enhancer-binding protein beta (Homo sapiens) (P17676 whole entry, looked up): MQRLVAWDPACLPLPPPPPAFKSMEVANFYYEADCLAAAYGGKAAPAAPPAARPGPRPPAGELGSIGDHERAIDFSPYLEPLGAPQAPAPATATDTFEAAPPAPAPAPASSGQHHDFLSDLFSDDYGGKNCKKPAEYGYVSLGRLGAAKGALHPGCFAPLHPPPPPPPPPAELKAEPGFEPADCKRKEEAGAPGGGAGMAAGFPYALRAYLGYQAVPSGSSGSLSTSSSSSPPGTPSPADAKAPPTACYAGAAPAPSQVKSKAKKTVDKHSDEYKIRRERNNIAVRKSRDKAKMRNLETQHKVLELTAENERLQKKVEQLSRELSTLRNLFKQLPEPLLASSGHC

With `CCC(C)NC(N)=O` (stereo not given), the result in [1], in experiment [2], in experiment [3], in [4], in [5] and in experiment [6] was inactive. Further, the compound was called inactive in experiment [7], in [8], in [9], in [10], in experiment [11] and in [12]. The compound was classed as inactive in experiment [13], in [14], in experiment [15], in experiment [16], in [17] and in [18]. Further, the outcome in [19] and in [20] was inactive.

Consider `CC=CC(=O)O`, for which the outcome in experiment [1], in [2], in experiment [3], in experiment [4], in experiment [5] and in experiment [6] was inactive. Further, the result in experiment [7], in experiment [8], in experiment [9], in experiment [10], in experiment [11] and in experiment [12] was inactive. The compound was classed as inactive in experiment [13], in [14], in experiment [15], in experiment [16], in experiment [17] and in experiment [18]. Further, the compound was called inactive in [19] and in experiment [20].

Turning to `CNC(=C[N+](=O)[O-])NCCSCc1csc(CN(C)C)n1`, the outcome in experiment [1], in experiment [2], in [3], in experiment [4], in [5] and in [6] was inactive. Besides, the compound was classed as inactive in [7], in experiment [8], in experiment [9], in [10], in [11] and in experiment [12]. For the same compound, the outcome in experiment [13], in experiment [14], in experiment [15], in experiment [16], in experiment [17] and in experiment [18] was inactive. For the same compound, the result in [19] and in experiment [20] was inactive.

As to `C=CCOCC(CC)(CO)COCC=C`, the compound was classed as inactive in experiment [1], in experiment [2], in experiment [3], in experiment [4], in experiment [5] and in experiment [6]. For the same compound, the result in experiment [7], in experiment [8], in [9], in experiment [10], in experiment [11] and in experiment [12] was inactive. Besides, the compound was called inactive in experiment [13], in experiment [14], in [15], in experiment [16], in experiment [17] and in experiment [18]. In addition, in [19], the outcome was inactive. For the same compound, the concentration at half-maximal activity (AC50) in experiment [20] is 47.1 µM (active).
